Test results published in ChEMBL document CHEMBL1961873, “Compounds: GSK PKIS; Assays: Nanosyn kinase panel” (2012).

Experiments:
[1] = target: T1, Inhibitor of nuclear factor kappa-B kinase subunit epsilon (Homo sapiens) (UniProt Q14164); settings: at 1 µM;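 further: reported values are averaged percent inhibition figures against human IKKε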
T1 sequence (whole entry): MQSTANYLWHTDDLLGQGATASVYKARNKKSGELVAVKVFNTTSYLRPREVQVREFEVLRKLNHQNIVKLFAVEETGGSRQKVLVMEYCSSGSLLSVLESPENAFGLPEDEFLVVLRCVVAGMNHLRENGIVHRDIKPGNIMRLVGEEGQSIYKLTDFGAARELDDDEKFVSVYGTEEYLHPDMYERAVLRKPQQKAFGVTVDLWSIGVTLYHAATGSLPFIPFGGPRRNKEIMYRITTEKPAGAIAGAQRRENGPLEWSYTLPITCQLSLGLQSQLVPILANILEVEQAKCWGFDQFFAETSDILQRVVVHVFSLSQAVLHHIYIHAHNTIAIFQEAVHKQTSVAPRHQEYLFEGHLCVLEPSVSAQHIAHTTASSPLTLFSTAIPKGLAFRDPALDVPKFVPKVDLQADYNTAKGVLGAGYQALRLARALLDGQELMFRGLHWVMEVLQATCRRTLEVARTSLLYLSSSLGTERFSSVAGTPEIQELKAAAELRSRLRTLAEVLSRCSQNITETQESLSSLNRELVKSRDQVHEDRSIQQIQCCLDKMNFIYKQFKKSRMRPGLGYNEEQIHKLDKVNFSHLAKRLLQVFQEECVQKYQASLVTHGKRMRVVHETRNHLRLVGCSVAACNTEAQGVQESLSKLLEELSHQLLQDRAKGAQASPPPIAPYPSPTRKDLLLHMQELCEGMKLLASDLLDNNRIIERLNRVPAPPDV

[2] = target: T2, Serine/threonine-protein kinase Nek1 (Homo sapiens) (UniProt Q96PY6); settings: at 0.1 µM
T2 sequence (whole entry): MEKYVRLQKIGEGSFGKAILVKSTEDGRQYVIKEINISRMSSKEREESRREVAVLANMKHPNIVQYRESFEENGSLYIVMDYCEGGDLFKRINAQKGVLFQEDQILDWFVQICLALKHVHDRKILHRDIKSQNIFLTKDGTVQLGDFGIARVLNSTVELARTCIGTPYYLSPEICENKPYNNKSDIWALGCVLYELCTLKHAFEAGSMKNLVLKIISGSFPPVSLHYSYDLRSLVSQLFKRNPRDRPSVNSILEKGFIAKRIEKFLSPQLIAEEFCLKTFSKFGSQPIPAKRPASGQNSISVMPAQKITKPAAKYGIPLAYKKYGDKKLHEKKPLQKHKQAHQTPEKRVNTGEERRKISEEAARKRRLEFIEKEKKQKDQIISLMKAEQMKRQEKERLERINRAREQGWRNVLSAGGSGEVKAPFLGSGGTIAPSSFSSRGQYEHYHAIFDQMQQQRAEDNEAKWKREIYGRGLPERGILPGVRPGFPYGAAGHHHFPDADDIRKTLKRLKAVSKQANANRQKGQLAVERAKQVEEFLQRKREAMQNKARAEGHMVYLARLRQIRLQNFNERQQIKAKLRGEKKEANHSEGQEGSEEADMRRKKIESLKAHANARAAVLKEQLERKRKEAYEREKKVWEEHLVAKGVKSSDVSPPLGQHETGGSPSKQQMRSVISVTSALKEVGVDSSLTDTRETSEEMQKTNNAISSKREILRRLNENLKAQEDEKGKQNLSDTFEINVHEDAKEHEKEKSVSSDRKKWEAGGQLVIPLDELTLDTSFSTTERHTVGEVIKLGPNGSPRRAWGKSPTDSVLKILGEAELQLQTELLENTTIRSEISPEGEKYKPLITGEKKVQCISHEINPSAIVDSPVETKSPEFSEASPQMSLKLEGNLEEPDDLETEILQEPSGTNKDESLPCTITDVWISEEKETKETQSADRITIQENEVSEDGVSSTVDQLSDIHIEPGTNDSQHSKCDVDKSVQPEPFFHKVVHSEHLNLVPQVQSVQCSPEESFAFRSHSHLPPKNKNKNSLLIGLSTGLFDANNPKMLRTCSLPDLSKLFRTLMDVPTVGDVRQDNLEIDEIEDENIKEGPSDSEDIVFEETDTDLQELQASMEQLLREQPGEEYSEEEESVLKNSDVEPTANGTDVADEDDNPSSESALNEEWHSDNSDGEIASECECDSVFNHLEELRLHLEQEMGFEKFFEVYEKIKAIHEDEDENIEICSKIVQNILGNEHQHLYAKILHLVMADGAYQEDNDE

[3] = target: T2, Serine/threonine-protein kinase Nek1 (Homo sapiens); settings: at 1 µM
[4] = target: T3, Serine/threonine-protein kinase Nek2 (Homo sapiens) (UniProt P51955); settings: at 0.1 µM
T3 sequence (whole entry): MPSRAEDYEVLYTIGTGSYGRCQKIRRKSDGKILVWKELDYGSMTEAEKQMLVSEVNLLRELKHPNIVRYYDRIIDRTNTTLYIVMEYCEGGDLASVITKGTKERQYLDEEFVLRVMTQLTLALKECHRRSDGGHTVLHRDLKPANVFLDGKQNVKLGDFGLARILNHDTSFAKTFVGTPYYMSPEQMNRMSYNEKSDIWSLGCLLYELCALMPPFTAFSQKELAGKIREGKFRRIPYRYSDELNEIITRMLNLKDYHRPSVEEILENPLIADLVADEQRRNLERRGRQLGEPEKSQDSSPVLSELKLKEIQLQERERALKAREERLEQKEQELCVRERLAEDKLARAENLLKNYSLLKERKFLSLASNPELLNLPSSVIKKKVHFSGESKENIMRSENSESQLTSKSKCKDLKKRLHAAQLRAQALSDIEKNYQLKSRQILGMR

[5] = target: T3, Serine/threonine-protein kinase Nek2 (Homo sapiens); settings: at 1 µM
[6] = target: Serine/threonine-protein kinase Nek6 (Homo sapiens) (UniProt Q9HC98); settings: at 0.1 µM
Chain of Serine/threonine-protein kinase Nek6 (Homo sapiens) (Q9HC98 whole entry): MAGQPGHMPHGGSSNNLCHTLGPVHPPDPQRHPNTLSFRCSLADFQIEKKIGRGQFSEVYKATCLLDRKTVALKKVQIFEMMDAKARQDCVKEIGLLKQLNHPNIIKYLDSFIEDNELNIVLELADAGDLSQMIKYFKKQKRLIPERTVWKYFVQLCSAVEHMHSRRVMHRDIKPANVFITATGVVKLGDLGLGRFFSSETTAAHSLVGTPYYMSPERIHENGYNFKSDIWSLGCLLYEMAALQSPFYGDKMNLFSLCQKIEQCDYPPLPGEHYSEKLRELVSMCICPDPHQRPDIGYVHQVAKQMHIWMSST

[7] = target: Serine/threonine-protein kinase Nek6 (Homo sapiens) (UniProt Q9HC98); settings: at 1 µM
[8] = target: Serine/threonine-protein kinase Nek7 (Homo sapiens) (UniProt Q8TDX7); settings: at 0.1 µM
Chain of Serine/threonine-protein kinase Nek7 (Homo sapiens) (Q8TDX7 whole entry, looked up): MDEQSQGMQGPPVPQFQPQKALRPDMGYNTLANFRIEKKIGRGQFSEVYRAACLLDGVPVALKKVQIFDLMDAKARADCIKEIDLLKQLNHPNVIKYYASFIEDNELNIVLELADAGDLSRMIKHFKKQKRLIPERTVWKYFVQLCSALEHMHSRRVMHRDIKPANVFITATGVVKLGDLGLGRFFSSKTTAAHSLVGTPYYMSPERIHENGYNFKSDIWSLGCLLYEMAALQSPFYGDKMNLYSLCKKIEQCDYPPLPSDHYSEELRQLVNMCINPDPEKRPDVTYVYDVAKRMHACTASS

[9] = target: Serine/threonine-protein kinase Nek7 (Homo sapiens) (UniProt Q8TDX7); settings: at 1 µM
[10] = target: T4, Serine/threonine-protein kinase Nek9 (Homo sapiens) (UniProt Q8TD19); settings: at 0.1 µM
T4 sequence (whole entry): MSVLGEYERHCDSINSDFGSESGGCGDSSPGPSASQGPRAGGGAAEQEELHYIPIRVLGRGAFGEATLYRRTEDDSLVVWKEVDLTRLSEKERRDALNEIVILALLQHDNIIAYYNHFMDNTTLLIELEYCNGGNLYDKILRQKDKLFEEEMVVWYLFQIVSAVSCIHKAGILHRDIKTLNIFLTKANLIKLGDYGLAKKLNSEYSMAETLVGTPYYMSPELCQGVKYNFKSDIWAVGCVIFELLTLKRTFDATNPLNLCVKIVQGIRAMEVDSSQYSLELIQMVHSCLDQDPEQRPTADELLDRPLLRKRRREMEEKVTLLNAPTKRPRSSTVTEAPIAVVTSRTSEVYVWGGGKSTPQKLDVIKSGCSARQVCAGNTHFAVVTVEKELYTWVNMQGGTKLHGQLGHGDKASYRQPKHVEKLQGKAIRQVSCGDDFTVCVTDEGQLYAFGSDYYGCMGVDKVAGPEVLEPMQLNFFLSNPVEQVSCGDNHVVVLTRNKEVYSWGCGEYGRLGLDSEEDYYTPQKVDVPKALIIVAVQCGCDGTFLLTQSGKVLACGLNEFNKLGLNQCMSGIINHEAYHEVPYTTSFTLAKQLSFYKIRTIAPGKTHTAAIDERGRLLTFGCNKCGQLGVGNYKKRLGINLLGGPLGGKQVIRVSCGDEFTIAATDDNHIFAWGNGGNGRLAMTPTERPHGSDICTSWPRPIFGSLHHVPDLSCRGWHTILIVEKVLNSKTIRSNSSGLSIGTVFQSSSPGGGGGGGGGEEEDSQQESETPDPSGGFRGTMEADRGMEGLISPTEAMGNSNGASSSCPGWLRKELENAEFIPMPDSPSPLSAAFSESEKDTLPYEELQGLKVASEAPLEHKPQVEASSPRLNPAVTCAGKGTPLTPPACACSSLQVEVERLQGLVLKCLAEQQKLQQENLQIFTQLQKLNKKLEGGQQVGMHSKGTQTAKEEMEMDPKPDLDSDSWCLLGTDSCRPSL

[11] = target: T4, Serine/threonine-protein kinase Nek9 (Homo sapiens); settings: at 1 µM
[12] = target: Serine/threonine-protein kinase PLK1 (Homo sapiens) (UniProt P53350); settings: at 0.1 µM
Chain of Serine/threonine-protein kinase PLK1 (Homo sapiens) (P53350 whole entry): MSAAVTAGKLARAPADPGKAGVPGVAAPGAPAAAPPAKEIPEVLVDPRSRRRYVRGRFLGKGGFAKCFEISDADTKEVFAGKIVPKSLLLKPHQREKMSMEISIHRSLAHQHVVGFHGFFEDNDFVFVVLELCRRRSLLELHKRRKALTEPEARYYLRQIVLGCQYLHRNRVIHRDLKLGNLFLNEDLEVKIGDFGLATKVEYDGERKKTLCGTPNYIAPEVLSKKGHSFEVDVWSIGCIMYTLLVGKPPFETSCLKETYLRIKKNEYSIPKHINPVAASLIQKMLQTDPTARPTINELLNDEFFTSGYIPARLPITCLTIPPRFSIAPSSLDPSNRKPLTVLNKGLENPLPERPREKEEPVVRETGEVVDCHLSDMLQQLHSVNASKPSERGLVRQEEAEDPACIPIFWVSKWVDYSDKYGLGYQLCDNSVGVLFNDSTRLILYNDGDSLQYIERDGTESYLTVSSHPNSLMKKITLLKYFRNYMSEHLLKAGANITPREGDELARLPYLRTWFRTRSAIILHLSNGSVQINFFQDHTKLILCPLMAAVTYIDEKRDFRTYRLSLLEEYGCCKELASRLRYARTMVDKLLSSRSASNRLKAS

[13] = target: Serine/threonine-protein kinase PLK1 (Homo sapiens) (UniProt P53350); settings: at 1 µM
[14] = target: T5, Dual specificity protein kinase TTK (Homo sapiens) (UniProt P33981); settings: at 0.1 µM
T5 sequence (whole entry): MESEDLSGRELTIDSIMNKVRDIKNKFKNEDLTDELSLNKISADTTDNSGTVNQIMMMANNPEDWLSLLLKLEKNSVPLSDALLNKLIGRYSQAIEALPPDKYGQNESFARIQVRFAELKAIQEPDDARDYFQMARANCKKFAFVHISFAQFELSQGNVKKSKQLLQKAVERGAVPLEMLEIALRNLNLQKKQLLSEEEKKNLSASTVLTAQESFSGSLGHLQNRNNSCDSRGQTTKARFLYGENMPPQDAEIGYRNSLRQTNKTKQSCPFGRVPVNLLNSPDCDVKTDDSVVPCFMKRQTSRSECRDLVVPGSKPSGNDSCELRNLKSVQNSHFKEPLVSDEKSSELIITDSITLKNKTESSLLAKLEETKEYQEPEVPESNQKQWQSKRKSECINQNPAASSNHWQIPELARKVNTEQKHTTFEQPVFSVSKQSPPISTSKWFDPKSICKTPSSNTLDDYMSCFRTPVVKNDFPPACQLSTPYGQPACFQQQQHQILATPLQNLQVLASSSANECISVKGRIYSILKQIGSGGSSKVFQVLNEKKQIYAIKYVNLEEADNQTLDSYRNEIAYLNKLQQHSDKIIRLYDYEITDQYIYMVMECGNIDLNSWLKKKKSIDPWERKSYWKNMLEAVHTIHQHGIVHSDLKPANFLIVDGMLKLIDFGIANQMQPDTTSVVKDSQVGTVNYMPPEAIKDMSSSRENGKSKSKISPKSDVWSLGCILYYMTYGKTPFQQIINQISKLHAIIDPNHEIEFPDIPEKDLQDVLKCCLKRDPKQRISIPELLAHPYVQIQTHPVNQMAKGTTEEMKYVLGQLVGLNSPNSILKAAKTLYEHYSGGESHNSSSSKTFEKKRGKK

[15] = tested on: T6, Receptor-type tyrosine-protein kinase FLT3 (Homo sapiens), P36888 [D835Y]; settings: at 1 µM
T6 sequence (whole entry): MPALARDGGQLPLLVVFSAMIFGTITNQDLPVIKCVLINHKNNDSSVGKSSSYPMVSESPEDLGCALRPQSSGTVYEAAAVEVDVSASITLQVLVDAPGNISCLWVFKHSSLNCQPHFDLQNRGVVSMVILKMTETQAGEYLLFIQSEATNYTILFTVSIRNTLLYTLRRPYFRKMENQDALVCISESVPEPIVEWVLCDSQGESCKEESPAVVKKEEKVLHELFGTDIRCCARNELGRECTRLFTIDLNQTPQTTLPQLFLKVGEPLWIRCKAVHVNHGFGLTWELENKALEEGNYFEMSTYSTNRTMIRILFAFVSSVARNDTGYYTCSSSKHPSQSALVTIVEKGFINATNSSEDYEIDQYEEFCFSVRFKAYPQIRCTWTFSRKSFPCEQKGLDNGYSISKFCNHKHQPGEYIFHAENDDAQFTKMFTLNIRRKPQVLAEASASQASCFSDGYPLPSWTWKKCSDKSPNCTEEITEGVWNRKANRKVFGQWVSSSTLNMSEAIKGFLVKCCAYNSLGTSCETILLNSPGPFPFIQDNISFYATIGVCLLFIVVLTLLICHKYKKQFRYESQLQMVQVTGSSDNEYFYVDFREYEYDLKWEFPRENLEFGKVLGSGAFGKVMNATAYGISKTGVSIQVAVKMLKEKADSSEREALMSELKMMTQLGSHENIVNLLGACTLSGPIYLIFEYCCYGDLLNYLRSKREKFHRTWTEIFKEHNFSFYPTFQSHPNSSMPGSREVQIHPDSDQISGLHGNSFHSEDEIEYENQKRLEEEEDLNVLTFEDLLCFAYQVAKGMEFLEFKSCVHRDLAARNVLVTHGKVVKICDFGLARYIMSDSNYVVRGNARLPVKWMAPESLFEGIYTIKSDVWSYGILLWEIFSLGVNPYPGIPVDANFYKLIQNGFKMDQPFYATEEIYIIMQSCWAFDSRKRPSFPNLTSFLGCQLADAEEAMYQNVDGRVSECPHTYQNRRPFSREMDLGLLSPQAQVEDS

[16] = target: Vascular endothelial growth factor receptor 3 (Homo sapiens) (UniProt P35916); settings: at 0.1 µM
Chain of Vascular endothelial growth factor receptor 3 (Homo sapiens) (P35916 whole entry): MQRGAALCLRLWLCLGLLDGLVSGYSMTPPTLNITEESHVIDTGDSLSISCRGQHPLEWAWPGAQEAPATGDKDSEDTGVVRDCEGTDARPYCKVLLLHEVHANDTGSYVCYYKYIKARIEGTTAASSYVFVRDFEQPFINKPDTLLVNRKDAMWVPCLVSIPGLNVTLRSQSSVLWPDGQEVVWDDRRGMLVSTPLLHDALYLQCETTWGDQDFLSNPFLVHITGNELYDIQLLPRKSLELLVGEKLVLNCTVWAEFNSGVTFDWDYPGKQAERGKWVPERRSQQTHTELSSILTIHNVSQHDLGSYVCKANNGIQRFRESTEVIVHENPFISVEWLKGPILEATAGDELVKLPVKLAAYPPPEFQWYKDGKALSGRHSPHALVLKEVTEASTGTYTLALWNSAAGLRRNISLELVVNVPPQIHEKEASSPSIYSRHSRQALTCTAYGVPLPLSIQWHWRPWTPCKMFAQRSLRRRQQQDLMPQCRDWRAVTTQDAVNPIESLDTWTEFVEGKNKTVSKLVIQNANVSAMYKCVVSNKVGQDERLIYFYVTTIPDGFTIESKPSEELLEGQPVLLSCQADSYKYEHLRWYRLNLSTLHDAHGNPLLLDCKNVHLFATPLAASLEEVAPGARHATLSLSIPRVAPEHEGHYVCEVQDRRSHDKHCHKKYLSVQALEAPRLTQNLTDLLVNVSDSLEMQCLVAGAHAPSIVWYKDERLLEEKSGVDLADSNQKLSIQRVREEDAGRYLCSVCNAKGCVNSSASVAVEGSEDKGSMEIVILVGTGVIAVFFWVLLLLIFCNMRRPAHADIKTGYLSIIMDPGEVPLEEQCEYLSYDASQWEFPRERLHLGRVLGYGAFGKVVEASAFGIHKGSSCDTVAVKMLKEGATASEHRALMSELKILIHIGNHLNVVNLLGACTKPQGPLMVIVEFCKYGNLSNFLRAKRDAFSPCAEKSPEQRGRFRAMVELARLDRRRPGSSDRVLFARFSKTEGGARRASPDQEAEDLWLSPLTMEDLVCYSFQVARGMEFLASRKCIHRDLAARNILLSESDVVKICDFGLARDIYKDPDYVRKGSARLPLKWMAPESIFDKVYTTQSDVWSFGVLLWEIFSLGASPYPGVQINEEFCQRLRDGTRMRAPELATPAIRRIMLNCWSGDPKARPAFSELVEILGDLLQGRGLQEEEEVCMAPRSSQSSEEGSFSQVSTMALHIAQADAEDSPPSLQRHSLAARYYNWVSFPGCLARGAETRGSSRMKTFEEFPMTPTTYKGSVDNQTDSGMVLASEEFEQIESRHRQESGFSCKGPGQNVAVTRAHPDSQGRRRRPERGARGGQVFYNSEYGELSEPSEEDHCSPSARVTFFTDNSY

[17] = target: Vascular endothelial growth factor receptor 3 (Homo sapiens) (UniProt P35916); settings: at 1 µM
[18] = target: Macrophage colony-stimulating factor 1 receptor (Homo sapiens) (UniProt P07333); settings: at 0.1 µM
Chain of Macrophage colony-stimulating factor 1 receptor (Homo sapiens) (P07333 whole entry): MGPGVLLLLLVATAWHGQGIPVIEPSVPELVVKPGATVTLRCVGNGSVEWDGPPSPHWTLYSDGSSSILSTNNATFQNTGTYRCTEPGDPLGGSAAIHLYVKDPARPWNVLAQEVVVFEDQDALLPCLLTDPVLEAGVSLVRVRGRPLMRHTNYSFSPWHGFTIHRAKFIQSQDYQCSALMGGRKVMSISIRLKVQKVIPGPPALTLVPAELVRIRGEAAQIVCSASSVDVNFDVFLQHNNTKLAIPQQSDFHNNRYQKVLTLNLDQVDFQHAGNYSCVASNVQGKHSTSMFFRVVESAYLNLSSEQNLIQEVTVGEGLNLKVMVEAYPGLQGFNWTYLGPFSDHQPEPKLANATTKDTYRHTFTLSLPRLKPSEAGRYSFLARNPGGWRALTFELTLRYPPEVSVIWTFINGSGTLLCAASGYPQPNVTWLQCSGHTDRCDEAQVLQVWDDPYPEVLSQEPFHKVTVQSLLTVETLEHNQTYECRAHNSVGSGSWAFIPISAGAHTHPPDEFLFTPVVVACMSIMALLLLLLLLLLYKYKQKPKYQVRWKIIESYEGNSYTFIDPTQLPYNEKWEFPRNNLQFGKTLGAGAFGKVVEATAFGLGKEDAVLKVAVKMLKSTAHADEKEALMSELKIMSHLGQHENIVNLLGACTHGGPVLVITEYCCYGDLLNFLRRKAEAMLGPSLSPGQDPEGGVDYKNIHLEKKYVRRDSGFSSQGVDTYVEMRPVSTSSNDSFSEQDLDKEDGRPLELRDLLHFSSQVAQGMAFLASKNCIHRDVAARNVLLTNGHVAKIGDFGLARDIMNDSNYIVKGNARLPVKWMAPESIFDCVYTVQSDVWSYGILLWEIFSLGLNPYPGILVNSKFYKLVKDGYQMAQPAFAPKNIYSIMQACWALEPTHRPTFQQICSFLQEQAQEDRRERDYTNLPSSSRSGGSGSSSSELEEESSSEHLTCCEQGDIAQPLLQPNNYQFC

[19] = target: Macrophage colony-stimulating factor 1 receptor (Homo sapiens) (UniProt P07333); settings: at 1 µM
[20] = target: Tyrosine-protein kinase Fyn (Homo sapiens) (UniProt P06241); settings: at 0.1 µM
Chain of Tyrosine-protein kinase Fyn (Homo sapiens) (P06241 2-537 limits assumed): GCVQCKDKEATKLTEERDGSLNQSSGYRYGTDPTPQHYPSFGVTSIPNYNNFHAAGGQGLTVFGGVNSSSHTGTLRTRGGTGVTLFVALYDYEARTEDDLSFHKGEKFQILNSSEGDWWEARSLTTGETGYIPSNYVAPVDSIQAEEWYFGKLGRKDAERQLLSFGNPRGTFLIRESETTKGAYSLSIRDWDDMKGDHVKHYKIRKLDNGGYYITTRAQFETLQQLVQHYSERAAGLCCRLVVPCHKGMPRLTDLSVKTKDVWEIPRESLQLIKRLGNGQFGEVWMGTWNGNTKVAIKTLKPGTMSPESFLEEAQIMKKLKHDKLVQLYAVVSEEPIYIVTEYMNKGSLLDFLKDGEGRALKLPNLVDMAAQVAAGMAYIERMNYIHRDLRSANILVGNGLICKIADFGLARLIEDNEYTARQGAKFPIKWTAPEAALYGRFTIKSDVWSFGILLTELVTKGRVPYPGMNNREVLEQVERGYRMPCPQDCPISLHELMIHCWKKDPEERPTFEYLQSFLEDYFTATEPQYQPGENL

## ON=C1CCc2cc(-c3nc(C4CCNCC4)[nH]c3-c3ccncc3)ccc21
[1]
  inhibition: 2.68%
[2]
  inhibition: 0.37%
[3]
  inhibition: -0.17%
[4]
  inhibition: 0.86%
[5]
  inhibition: 1.18%
[6]
  inhibition: -0.82%
[7]
  inhibition: -3.55%
[8]
  inhibition: 2.03%
[9]
  inhibition: 0.72%
[10]
  inhibition: 4.01%
[11]
  inhibition: 1.01%
[12]
  inhibition: 1.85%
[13]
  inhibition: 0.96%
[14]
  inhibition: 3.99%
[15]
  inhibition: 2.96%
[16]
  inhibition: -0.02%
[17]
  inhibition: 0.4%
[18]
  inhibition: 2.19%
[19]
  inhibition: 0.63%
[20]
  inhibition: 2.09%

## NS(=O)(=O)c1ccc(Nc2cc(-c3cccc(O)c3)n[nH]2)cc1
[1]
  inhibition: 6.34%
[2]
  inhibition: 3.72%
[3]
  inhibition: 3.43%
[4]
  inhibition: 6.7%
[5]
  inhibition: 7.9%
[6]
  inhibition: 1.66%
[7]
  inhibition: -3.5%
[8]
  inhibition: 6.05%
[9]
  inhibition: 4.88%
[10]
  inhibition: 4.44%
[11]
  inhibition: 2.91%
[12]
  inhibition: 5.76%
[13]
  inhibition: 4.69%
[14]
  inhibition: 16%
[15]
  inhibition: 30.9%
[16]
  inhibition: 6.76%
[17]
  inhibition: 6.9%
[18]
  inhibition: 5.17%
[19]
  inhibition: 15.4%
[20]
  inhibition: 4.67%
